# Marburg entry: blocks Marburg virus binding or cell entry. Marburg virus pseudotype entry/binding inhibition, cell-based. Potency, µM (top dose mostly 49.2 µM), for inactives: at the highest dose activity change, negative = inhibition, usual class: inhibitors. hit rate 6.5% among 18,000. AID 720532
# Lassa entry: blocks Lassa virus binding or cell entry; Lassa virus pseudotyped entry inhibition, cell-based qHTS; hit rate 4.1% among 18,000; Potency, µM (highest dose often 49.2 µM), for the others: at the highest dose activity change, negative = inhibition, actives largely listed as inhibitors
# Active calls of the source: *; ? = inconclusive; ! = not confirmed by another sample; [ ] = remark or other dose. Compounds with a hit are over-represented: about 8% of the library has one in this group of screens. Calls follow the shape of the full dose curve; tested in HEK293 cells. % is scaled to controls: 0 for no effect and ±100 for the full control effect; potency is read from the fitted curve at half-maximal effect.
SMILES,Marburg entry,Lassa entry
CSc1ncccc1C(=O)NCC1Cc2cc(-c3cnccn3)cc(Cl)c2O1 (stereo unspecified),9%,3%
CCN(CC)CCNC(C(=O)OCCC(C)C)c1ccccc1 (stereo unspecified),?,-10%
O=C(OCc1ccccc1)[C@@H]1COC(c2ccc(Br)cc2)=N1,40%,21%
Fc1ccc(-c2ncn(CCCN3CCOCC3)c2-c2ccncc2)cc1,-3%,65%
NC[C@@H]1O[C@H](C23CC4CC(CC(C4)C2)C3)Cc2c1ccc(O)c2O,13µM*,?
Nc1nccc(-c2c(-c3ccc(F)cc3)nn3cc(C(F)(F)F)ccc23)n1,30%,28%
Cc1c(C(=O)NCc2ccco2)cnn1-c1ncc2c(n1)-c1ccccc1CC2,-12%,3%
CCN(CC)CCCN1C(=O)C2=C(C1=O)C1N(C)c3ccccc3[C@@]13C[C@@H](CO)N(C(=O)CCC(=O)OC)C3=N2 (stereo partly specified),7%[8.59 µM],41%[8.59 µM]
OC[C@H]1O[C@@H](n2cnc3c(N[C@H]4C[C@H]5CC[C@@H]4C5)ncnc32)[C@H](O)[C@@H]1O,8%,7%
CN(C)Cc1ccccc1,8%,-16%
NCCCCCCCCCCNS(=O)(=O)c1cccc2c(Cl)cccc12,10%,?
CN1C(CC(=O)c2ccccc2)CCCC1CC(O)c1ccccc1 (stereo unspecified),?,-25%
COc1ccccc1C1CN(Cc2cccc(C)n2)Cc2ccccc2O1 (stereo unspecified),5.6µM*,7.1µM*
Nc1ncnc2c1ncn2[C@@H]1O[C@H](COP(=O)(O)O)[C@@H](O)[C@@H]1O,2%[17.8 µM],3%[17.8 µM]
CC1(C)CCC(C)(C)c2cc(NC(=O)c3ccc(C(=O)O)cc3)ccc21,-15%,-24%
N[C@H](C(=O)O)[C@H](O)C(=O)O,14µM*!,?
COC(=O)[C@@]1(O)C[C@@H]2O[C@@]1(C)n1c3ccccc3c3c4c(c5c6ccccc6n2c5c31)C(=O)NC4,14µM*,-20%
c1ccc2c(c1)CCCC2C1=NCCN1 (stereo unspecified),1%,2%
CCCCCCCC1=Cc2ccccc2C(C(C(C)=O)C(=O)OC)N1C(=O)OC (stereo unspecified),-5%[8.59 µM],-12%[8.59 µM]
Oc1cccc(-c2c3nc(c(-c4cccc(O)c4)c4ccc([nH]4)c(-c4cccc(O)c4)c4nc(c(-c5cccc(O)c5)c5ccc2[nH]5)CC4)C=C3)c1,?,25µM*
COC(=O)C1=C(C)NC(C)=C(C(=O)OCCN(C)Cc2ccccc2)[C@H]1c1cccc([N+](=O)[O-])c1,?,-6%[17.8 µM]
COc1cc2c3cc1Oc1c(OC)c(OC)cc4c1[C@@H](Cc1ccc(OC(=O)c5ccc([N+](=O)[O-])cc5)c(c1)Oc1ccc(cc1)C[C@@H]3N(C)CC2)N(C)CC4,0.63µM*,?
CC(C)CC1C(=O)N2CCCC2C2(O)O[C@@](NC(=O)C3C=C4c5cccc6[nH]c(Br)c(c56)CC4N(C)C3)(C(C)C)C(=O)N12 (stereo partly specified),10µM*,?
CCC1OC(=O)C[C@@H](O)[C@H](C)[C@@H](O[C@@H]2O[C@H](C)C[C@H](N(C)C)[C@H]2O)[C@@H](CC=O)C[C@@H](C)C(=O)/C=C/[C@]2(C)OC2C1C (stereo partly specified),8.9µM*,25µM*
CCSc1nnc(C(C)NC(=O)c2ccc(OC)cc2)n1C (stereo unspecified),2%,2%
SMILES,Marburg entry,Lassa entry
CN1CCc2cc3c(cc2C(=O)Cc2ccc4c(c2C1)OCO4)OCO3,?,-23%
COc1cccc(CNC(=O)c2cnn(-c3ncc4c(n3)-c3ccccc3CCC4)c2C)c1OC,16%,59%
CC(C)(C)[C@]1(O)CCN2C[C@H]3c4ccccc4CCc4cccc(c43)[C@@H]2C1,11µM*,?
c1ccc(CN(CCN(Cc2ccccn2)Cc2ccccn2)Cc2ccccn2)nc1,10µM*,10µM*
CC(=O)O[C@@H](C)C#C[Si](C)(C)c1ccccc1,7%,2%
C[C@@H](C1=C(CCN(C)C)Cc2ccccc21)c1ccccn1,18µM*,?
O=C1C=CC2(OCCCO2)C(Br)=C1CO,-18%,-3%

# Source: PubChem (National Center for Advancing Translational Sciences (NCATS))
